Assay results as given in the supplement of paper PMC8387472.

Columns and labels:
Assay in all cases: fraction of edited reads among all mapped reads; higher = more Cas9 editing
Conditions in all cases: mESC; 2uM; 72 h treatment, harvest day 5
[1] = compound: CC(=O)O/N=C1\C(=O)N(Cc2cc(Cl)ccc2Cl)c2ccc(Cl)cc21
[2] = compound: CC(C)(C#N)c1ccc(N2C(=O)OCc3cnc4ccc(-c5cnc6ccccc6c5)cc4c32)cc1
[3] = compound: CCCCOc1c(C(=O)c2c(F)cc(C)cc2F)c[nH]c2nncc1-2
[4] = compound: CCN1CCN(CC(=O)Nc2ccc(-c3cccc4c(=O)cc(N5CCOCC5)oc34)c3sc4ccccc4c23)CC1
[5] = compound: CCc1c2c(nc3ccc(OC(=O)N4CCC(N5CCCCC5)CC4)cc13)-c1cc3c(c(=O)n1C2)COC(=O)[C@]3(O)CC [Irinotecan HCl Trihydrate]
[6] = compound: CCn1c(=O)c(-c2ccc(Cl)cc2Cl)cc2cnc(Nc3ccc(N4CCNCC4)c(F)c3)nc21
[7] = compound: CNc1ccc([N+](=O)[O-])c(Nc2ccc3[nH]ncc3c2)n1
Rifapentine = compound: CO[C@H]1/C=C/O[C@@]2(C)Oc3c(C)c(O)c4c(O)c(c(/C=N/N5CCN(C6CCCC6)CC5)c(O)c4c3C2=O)NC(=O)/C(C)=C\C=C\[C@H](C)[C@H](O)[C@@H](C)[C@@H](O)[C@@H](C)[C@H](OC(C)=O)[C@@H]1C [Rifapentine]
[8] = compound: COc1ccccc1-c1cc(Nc2cccc(CS(N)(=O)=O)c2)ncn1
[9] = compound: C[C@@H]1CN(CC(=O)Nc2ccc3c(c2)Cc2cccc(-c4cc(=O)cc(N5CCOCC5)o4)c2S3)C[C@H](C)O1
[10] = compound: Cc1cc(C)nc(SCC(=O)Nc2ncc(Cc3cccc4ccccc34)s2)n1
[11] = compound: Cc1ccc(C(=O)NCCCCCC(=O)Nc2ccccc2N)cc1
[12] = compound: Cc1cccc(CC(=O)N2CCc3c2ccc(-c2cn(C)c4ncnc(N)c24)c3F)n1
[13] = compound: NC(=O)c1ccc2nc(-c3ccc(Oc4ccc(Cl)cc4)cc3)[nH]c2c1 [Chk 2 inhibitor II (BML-277)]
Tucidinostat (Chidamide) = compound: Nc1cc(F)ccc1NC(=O)c1ccc(CNC(=O)/C=C/c2cccnc2)cc1 [Tucidinostat (Chidamide)]
Pemetrexed = compound: Nc1nc2[nH]cc(CCc3ccc(C(=O)N[C@@H](CCC(=O)O)C(=O)O)cc3)c2c(=O)[nH]1 [Pemetrexed]
[14] = compound: Nc1ncnc2c1c(-c1cnc3[nH]ccc3c1)nn2C1CCCC1
[15] = compound: O=C(c1cccc(Cl)c1F)N1CCN(Cc2cccc(Nc3nccs3)n2)CC1
Kenpaullone = compound: O=C1Cc2c([nH]c3ccc(Br)cc23)-c2ccccc2N1 [Kenpaullone]
Genistein = compound: O=c1c(-c2ccc(O)cc2)coc2cc(O)cc(O)c12 [Genistein]

## 18.0 (DMSO control at this site: 1-bp insertion 0.114, MH deletion 0.789, edited 0.094) GCGCAAGTGCATAAGTTTTTCTTAAGGCGTGCCTTTAAGGCGTGCCTTTGTCGGTCCTGGA
[1]
  fraction of edited reads among all mapped reads: 0.103
[2]
  fraction of edited reads among all mapped reads: 0.109
[3]
  fraction of edited reads among all mapped reads: 0.105
[4]
  fraction of edited reads among all mapped reads: 0.064
[5]
  fraction of edited reads among all mapped reads: 0.111
[6]
  fraction of edited reads among all mapped reads: 0.0889
[7]
  fraction of edited reads among all mapped reads: 0.116
Rifapentine
  fraction of edited reads among all mapped reads: 0.175
[8]
  fraction of edited reads among all mapped reads: 0.122
[9]
  fraction of edited reads among all mapped reads: 0.0564
[10]
  fraction of edited reads among all mapped reads: 0.155
[11]
  fraction of edited reads among all mapped reads: 0.0986
[12]
  fraction of edited reads among all mapped reads: 0.121
[13]
  fraction of edited reads among all mapped reads: 0.106
Tucidinostat (Chidamide)
  fraction of edited reads among all mapped reads: 0.0855
Pemetrexed
  fraction of edited reads among all mapped reads: 0.0951
[14]
  fraction of edited reads among all mapped reads: 0.0956
[15]
  fraction of edited reads among all mapped reads: 0.0736
Kenpaullone
  fraction of edited reads among all mapped reads: 0.162
Genistein
  fraction of edited reads among all mapped reads: 0.131

## 25.0 (DMSO control at this site: 1-bp insertion 0.017, MH deletion 0.774, edited 0.143) GGGCCTGAATGGTGTGGACATCTACTCGCTGGTGAGCTGGTGACTGAAAACATTCAGTGGC
[1]
  fraction of edited reads among all mapped reads: 0.18
[2]
  fraction of edited reads among all mapped reads: 0.183
[3]
  fraction of edited reads among all mapped reads: 0.184
[4]
  fraction of edited reads among all mapped reads: 0.0836
[5]
  fraction of edited reads among all mapped reads: 0.211
[6]
  fraction of edited reads among all mapped reads: 0.167
[7]
  fraction of edited reads among all mapped reads: 0.199
Rifapentine
  fraction of edited reads among all mapped reads: 0.306
[8]
  fraction of edited reads among all mapped reads: 0.205
[9]
  fraction of edited reads among all mapped reads: 0.0682
[10]
  fraction of edited reads among all mapped reads: 0.278
[11]
  fraction of edited reads among all mapped reads: 0.159
[12]
  fraction of edited reads among all mapped reads: 0.228
[13]
  fraction of edited reads among all mapped reads: 0.194
Tucidinostat (Chidamide)
  fraction of edited reads among all mapped reads: 0.14
Pemetrexed
  fraction of edited reads among all mapped reads: 0.16
[14]
  fraction of edited reads among all mapped reads: 0.15
[15]
  fraction of edited reads among all mapped reads: 0.109
Kenpaullone
  fraction of edited reads among all mapped reads: 0.31
Genistein
  fraction of edited reads among all mapped reads: 0.203

## 33.0 (DMSO control at this site: 1-bp insertion 0.008, MH deletion 0.771, edited 0.112) CATTAAGAGCAGCTGCCGGCCCCCAAGTGGACAGAGCTGGCCCTGCTGATTCAACAGTGCA
[1]
  fraction of edited reads among all mapped reads: 0.133
[2]
  fraction of edited reads among all mapped reads: 0.111
[3]
  fraction of edited reads among all mapped reads: 0.123
[4]
  fraction of edited reads among all mapped reads: 0.0458
[5]
  fraction of edited reads among all mapped reads: 0.162
[6]
  fraction of edited reads among all mapped reads: 0.115
[7]
  fraction of edited reads among all mapped reads: 0.126
Rifapentine
  fraction of edited reads among all mapped reads: 0.211
[8]
  fraction of edited reads among all mapped reads: 0.163
[9]
  fraction of edited reads among all mapped reads: 0.0718
[10]
  fraction of edited reads among all mapped reads: 0.187
[11]
  fraction of edited reads among all mapped reads: 0.109
[12]
  fraction of edited reads among all mapped reads: 0.168
[13]
  fraction of edited reads among all mapped reads: 0.147
Tucidinostat (Chidamide)
  fraction of edited reads among all mapped reads: 0.108
Pemetrexed
  fraction of edited reads among all mapped reads: 0.111
[14]
  fraction of edited reads among all mapped reads: 0.108
[15]
  fraction of edited reads among all mapped reads: 0.0838
Kenpaullone
  fraction of edited reads among all mapped reads: 0.237
Genistein
  fraction of edited reads among all mapped reads: 0.146

## 20.0 (DMSO control at this site: 1-bp insertion 0.349, MH deletion 0.138, edited 0.084) TACAGGTGTAGACTGGTTACGTGGCTGCGGAATTGACTGGTTACGTGGCTGCGGAATTTTG
[1]
  fraction of edited reads among all mapped reads: 0.0924
[2]
  fraction of edited reads among all mapped reads: 0.0867
[3]
  fraction of edited reads among all mapped reads: 0.0976
[4]
  fraction of edited reads among all mapped reads: 0.0384
[5]
  fraction of edited reads among all mapped reads: 0.115
[6]
  fraction of edited reads among all mapped reads: 0.0929
[7]
  fraction of edited reads among all mapped reads: 0.1
Rifapentine
  fraction of edited reads among all mapped reads: 0.133
[8]
  fraction of edited reads among all mapped reads: 0.147
[9]
  fraction of edited reads among all mapped reads: 0.103
[10]
  fraction of edited reads among all mapped reads: 0.152
[11]
  fraction of edited reads among all mapped reads: 0.0728
[12]
  fraction of edited reads among all mapped reads: 0.111
[13]
  fraction of edited reads among all mapped reads: 0.106
Tucidinostat (Chidamide)
  fraction of edited reads among all mapped reads: 0.0826
Pemetrexed
  fraction of edited reads among all mapped reads: 0.0835
[14]
  fraction of edited reads among all mapped reads: 0.117
[15]
  fraction of edited reads among all mapped reads: 0.0574
Kenpaullone
  fraction of edited reads among all mapped reads: 0.232
Genistein
  fraction of edited reads among all mapped reads: 0.125

## 43.0 (DMSO control at this site: 1-bp insertion 0.134, MH deletion 0.714, edited 0.104) AGTTTAACTTACTCCGGCCAAAAAAGAACTGCACCTCTGGAGCGGGTTAGTGGTGGTGGTA
[1]
  fraction of edited reads among all mapped reads: 0.15
[2]
  fraction of edited reads among all mapped reads: 0.143
[3]
  fraction of edited reads among all mapped reads: 0.151
[4]
  fraction of edited reads among all mapped reads: 0.0617
[5]
  fraction of edited reads among all mapped reads: 0.184
[6]
  fraction of edited reads among all mapped reads: 0.119
[7]
  fraction of edited reads among all mapped reads: 0.164
Rifapentine
  fraction of edited reads among all mapped reads: 0.218
[9]
  fraction of edited reads among all mapped reads: 0.0771
[10]
  fraction of edited reads among all mapped reads: 0.219
[11]
  fraction of edited reads among all mapped reads: 0.137
[12]
  fraction of edited reads among all mapped reads: 0.172
[13]
  fraction of edited reads among all mapped reads: 0.155
Tucidinostat (Chidamide)
  fraction of edited reads among all mapped reads: 0.116
Pemetrexed
  fraction of edited reads among all mapped reads: 0.093
[14]
  fraction of edited reads among all mapped reads: 0.126
[15]
  fraction of edited reads among all mapped reads: 0.0909
Kenpaullone
  fraction of edited reads among all mapped reads: 0.271
Genistein
  fraction of edited reads among all mapped reads: 0.179
